PubChem BioAssay
Active and inactive are the calls of the source.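 The calls were made as follows, unless noted: active = visually confirmed hit in the image check and inhibition above 20%; inconclusive = visually confirmed hit but inhibition not above 20%; inactive = no visual hit in the image check.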

How the values were obtained:
[1] = inhibitors of TNFa-induced NFkB p65 translocation, primary screen, imaging, HUVEC, MLSMR starter and 10KST1 sets (AID 438;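 active = inhibition above 20% together with a positive visual image hit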;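 also: compound added about 3h40 before a 20 min TNFalpha stimulation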;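 as to inhibition: signal is the nuclear over cytoplasmic p65 intensity ratio per well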); conditions: HUVEC TNFa-induced p65 nuclear translocation; cell count: measured here: nuclei count (cytotoxicity indicator), at 2.08 µM; inhibition: at 2 µM, stronger effect = higher value, 0% TNFa-plus-vehicle, 100% no-TNFa wells
[2] = reduction of polyQ htt aggregates in cells – imaging, exon1htt(103Q)mCFP cells, high-content imaging, primary screen (AID 483;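 active = visual image review flags a hit and inhibition of aggregation exceeds 20%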;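 also: compound exposure lasted 3 days before fixation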;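 as to nuclei count: percent of the per-plate median nuclei count of sample wells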); conditions: exon1htt(103Q)mCFP cell line, aggregate imaging, at 2 µM; inhibition of aggregation: stronger effect = higher value; nuclei count: measured here: cell count, toxicity
[3] = endothelial E-selectin expression blockers – imaging, HUVEC, immunofluorescence, MLSMR starter and 10KST1 sets, primary screen (AID 487); conditions: HUVEC TNFalpha-induced E-selectin immunofluorescence imaging, at 2 µM; inhibition: stronger effect = higher value; nuclei count: measured here: cell number, toxicity;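 as to inhibition: signal is fraction of cell area covered by stained E-selectin grains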;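 as to nuclei count: 100% = median nuclei count of all wells on the same plate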
[4] = biological target: Voltage-gated potassium channel subunit beta-2 (Rattus norvegicus) (UniProt P62483); assay: inhibitors of rat Kvbeta2 reductase activity – biochemical, NADPH fluorescence, primary screen (AID 622;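 active = fluorescence slope higher than the sample average by over 3 SD, cut at about -0.22 in these data, passing the limit was not always enough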;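 also: slope of raw intensity against log time taken from 70 to 1610 s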); conditions: recombinant KvBeta, 4-cyanobenzaldehyde reduction, at 10 µM, stronger effect = higher value
Sequence of Voltage-gated potassium channel subunit beta-2 (Rattus norvegicus) (P62483 whole entry, looked up): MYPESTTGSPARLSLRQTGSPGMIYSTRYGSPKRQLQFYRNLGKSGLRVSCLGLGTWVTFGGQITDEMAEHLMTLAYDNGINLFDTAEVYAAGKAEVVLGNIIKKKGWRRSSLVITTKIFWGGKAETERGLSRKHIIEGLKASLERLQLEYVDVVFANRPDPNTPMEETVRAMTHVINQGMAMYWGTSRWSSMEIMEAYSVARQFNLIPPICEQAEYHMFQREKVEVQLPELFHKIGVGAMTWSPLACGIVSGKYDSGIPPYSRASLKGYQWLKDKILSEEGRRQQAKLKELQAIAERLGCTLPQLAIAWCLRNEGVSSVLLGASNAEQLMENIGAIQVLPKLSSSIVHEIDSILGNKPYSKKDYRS

[5] = biological target: Voltage-gated potassium channel subunit beta-2 (Rattus norvegicus) (UniProt P62483); assay: enhancers of rat Kvbeta2 NADPH turnover – biochemical, NADPH fluorescence, primary screen (AID 623;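 active = NADPH fluorescence slope more negative than the mean of all samples by about 3 SD, 99.7% confidence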;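 also: fluorescence intensity change per second fitted from 20 to 320 s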); conditions: Recombinant KvBeta, NADPH fluorescence decrease slope, 10 min; at 10 µM; stronger effect = lower value
[6] = biological target: Alpha-2C adrenergic receptor (Homo sapiens) (UniProt P18825); assay: compounds altering alpha2C-coupled GIRK flux – cell-based, HEK293 alpha2C/GIRK1/2, thallium flux, primary screen (AID 624;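 active = fluorescence slope after compound addition differing from the mean of all screened samples at 99.7% confidence, in either direction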;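 also: slope of fluorescence ratio to pre-addition baseline per second over 15 to 24 s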); conditions: thallium flux BTC fluorescence, at 10 µM, actives lie on both sides
Sequence of Alpha-2C adrenergic receptor (Homo sapiens) (P18825 whole entry, looked up): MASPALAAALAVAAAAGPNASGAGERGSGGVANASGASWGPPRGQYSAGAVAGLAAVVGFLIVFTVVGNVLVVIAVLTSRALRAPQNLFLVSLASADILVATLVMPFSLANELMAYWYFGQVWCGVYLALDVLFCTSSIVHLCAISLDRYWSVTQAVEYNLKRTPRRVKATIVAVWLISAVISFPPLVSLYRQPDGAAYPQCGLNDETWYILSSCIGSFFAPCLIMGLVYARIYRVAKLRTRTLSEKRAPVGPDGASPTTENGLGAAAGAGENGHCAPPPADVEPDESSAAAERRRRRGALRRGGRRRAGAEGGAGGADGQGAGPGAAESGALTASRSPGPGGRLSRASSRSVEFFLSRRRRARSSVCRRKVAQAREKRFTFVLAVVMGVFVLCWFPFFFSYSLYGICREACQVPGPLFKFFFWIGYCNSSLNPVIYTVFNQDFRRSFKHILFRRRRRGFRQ

[7] = blockers of RIG-like receptor reporter activation – cell-based, Sendai virus stimulus, luciferase, 10K MLSCN set, TLR/RLR signaling modifier project, primary screen (AID 602276;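 active = inhibition at or above 50% at 10 µM; inactive = inhibition below 50%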;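 also: firefly luciferase from ISG56 promoter only with Renilla not read in this screen; 0% = Sendai virus plus DMSO and 100% = medium plus DMSO without virus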); conditions: HEK293 RL24 IRF3 luciferase reporter, at 10 µM, stronger effect = higher value
[8] = TLR3 IRF3 reporter activation blockers – cell-based, poly I:C stimulus, luciferase, 10K MLSCN set, primary screen (AID 602277;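 active = inhibition of the reporter signal at or above 50%; inactive = inhibition below 50%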); conditions: HEK293-TLR3 RL24 IRF3 luciferase reporter, at 10 µM, stronger effect = higher value

| SMILES | cell count [1] | inhibition [1] | inhibition of aggregation [2] | nuclei count [2] [%] | inhibition [3] | nuclei count [3] [%] | fluorescence slope [4] | NADPH fluorescence slope [5] | slope [6] | inhibition [7] | inhibition [8] |
| --- | --- | --- | --- | --- | --- | --- | --- | --- | --- | --- | --- |
| Cc1nc(N2CCC(C)CC2)c2c(C)c(C(=O)O)sc2n1 | 657 | -4.1% (inactive) | 31% (inactive) | 66.2 | -72.5% (inactive) | 103 | -0.303 (inactive) | 1.1e-05 (inactive) | 0.00417 (inactive) | 14% (inactive) | 23.3% (inactive) |
| COc1cc(OC)cc(-c2nc(N)n[nH]2)c1 | 455 | 3.7% (inactive) | 0% (inactive) | 105 | -33% (inactive) | 104 | -0.411 (inactive) | -5.5e-05 (inactive) | 0.00517 (inactive) | 10.7% (inactive) | 12% (inactive) |
| CCCOC(=O)C1C2C=CC3(CN(c4cccc(Cl)c4)C(=O)C13)O2 (centres undefined) | 743 | -5.5% (inactive) | -3.6% (inactive) | 95.4 | -55.3% (inactive) | 116 | -0.491 (inactive) | 1.7e-05 (inactive) | 0.00748 (inactive) | 12.8% (inactive) | 28.1% (inactive) |
| COc1ccc(Cl)cc1NC(=O)CCN1CCN(c2ccccc2C)CC1 | 285 | 21.9% (inactive) | -3.9% (inactive) | 101 | -35.4% (inactive) | 112 | -0.308 (inactive) | -6.5e-05 (inactive) | 0.00554 (inactive) | 10% (inactive) | 5.86% (inactive) |
| O=P1(O)C=C(c2ccccc2)NC(c2ccccc2)=C1 | 405 | 3.4% (inactive) | -6.9% (inactive) | 92.3 | -48% (inactive) | 117 | -0.35 (inactive) | -5e-07 (inactive) | 0.00466 (inactive) | 10.1% (inactive) | 7.48% (inactive) |
| Cc1cccc(-c2cc3nc4c(c(N5CCOCC5)n3n2)CCCC4)c1 | 621 | -7.5% (inactive) | 1.5% (inactive) | 107 | -74.2% (inactive) | 101 | -0.399 (inactive) | 1e-05 (inactive) | 0.00597 (inactive) | -9.84% (inactive) | 33.5% (inactive) |
| COc1cccc(CNc2nc3nc(C)c(Cl)c(C)n3n2)c1 | 343 | 2.8% (inactive) | -5% (inactive) | 86.4 | 50.1% (inactive) | 83.7 | -0.375 (inactive) | 2.9e-05 (inactive) | 0.00679 (inactive) | -16.5% (inactive) | 98.2% (active) |
| CCOC(=O)C1CCN(c2c(N3CCCCCC3)c(=O)c2=O)CC1 | 897 | -0.9% (inactive) | -6.8% (inactive) | 98.7 | -84.4% (inactive) | 112 | -0.581 (inactive) | -4.7e-05 (inactive) | 0.0057 (inactive) | 8.92% (inactive) | 28.8% (inactive) |
| Cn1c(=O)oc2cc(S(=O)(=O)N3CCN(c4ccccn4)CC3)ccc21 | 826 | 8% (inactive) | 24.1% (inactive) | 116 | -36.5% (inactive) | 117 | -0.577 (inactive) | -4.3e-05 (inactive) | 0.00702 (inactive) | 15% (inactive) | 31.2% (inactive) |
| COc1ccc(OCC(=O)N2CCN(C(=O)COc3ccc(Br)cc3)CC2)cc1 | 665 | -28.3% (inactive) | -4% (inactive) | 108 | -13.6% (inactive) | 103 | -0.486 (inactive) | -3.9e-05 (inactive) | 0.00463 (inactive) | 18% (inactive) | 20.9% (inactive) |
| CCOc1ccc(N2C(=O)CC(N3CC(C)OC(C)C3)C2=O)cc1 (centres undefined) | 578 | -14.1% (inactive) | -12% (inactive) | 104 | 3.9% (inactive) | 128 | -0.357 (inactive) | 5.9e-06 (inactive) | 0.00636 (inactive) | 9.5% (inactive) | 25.7% (inactive) |
| O=C(NC1CCCCC1)c1cc2nc(-c3ccco3)cc(C(F)(F)F)n2n1 | 455 | -5.7% (inactive) | 12.4% (inactive) | 92.7 | -46% (inactive) | 156 | -0.218 (inactive) | -5.6e-05 (inactive) | 0.00549 (inactive) | 10.5% (inactive) | 10.6% (inactive) |
| CC(=O)OCCNc1cc(N2CCN(C)CC2)c2noc3c2c1C(=O)c1ccccc1-3 | 746 | 1.6% (inactive) | -43.5% (inactive) | 114 | -15.4% (inactive) | 111 | -0.58 (inactive) | -2.8e-05 (inactive) | 0.00388 (inactive) | 27.6% (inactive) | 21.4% (inactive) |
| Cc1nnc(SCc2nc3ccccc3s2)n1-c1ccccc1 | 394 | -1% (inactive) | -14.1% (inactive) | 83.9 | -324% (inactive) | 153 | -0.317 (inactive) | 7.5e-06 (inactive) | 0.005 (inactive) | 13.8% (inactive) | -17.5% (inactive) |
